PubChem BioAssay (NCI)
This is part of a sample that, as a whole, favours compounds with a hit. Of some 83,000 tested, about 20% had one in any assay.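 Plates (96-well) were seeded with cells, treated with compound at one concentration, and incubated for 48 hours before percent growth was determined.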 Values without a mark were called inactive. Active and inactive are the calls of the source. How the source made its calls: active means growth percent below 10; inactive means the rest.

Columns and labels:
Assay in all cases: NCI-60 one-dose screen, 48 h (100 = growth as untreated, 0 = no growth, -100 = all killed)
Conditions in all cases: 10 µM unless noted
[1] = test system: NCI-H23 lung
[2] = test system: NCI-H226 lung
[3] = test system: NCI-H322M lung
[4] = test system: HOP-62 NSCLC
[5] = test system: NCI-H460 lung
[6] = test system: HOP-92 NSCLC
[7] = test system: NCI-H522 lung
[8] = test system: A549/ATCC NSCLC
[9] = test system: 786-0 renal
[10] = test system: COLO 205 colon

Compound | growth [1] | growth [2] | growth [3] | growth [4] | growth [5] | growth [6] | growth [7] | growth [8] | growth [9] | growth [10]
COC(=O)[C@H](Cc1ccccc1)NC(=O)[C@@H](OC)[C@@H]1Cc2cc3cc(OC4CC(OC5CC(O)C(O)C(C)O5)C(O)C(C)O4)c(C)c(O)c3c(O)c2C(=O)[C@H]1OC1CC(OC2CC(OC3CC(C)(O)C(O)C(C)O3)C(O)C(C)O2)C(O)C(C)O1 (stereo not given in full) | -28.5% (active) | -33% (active) | 7.54% (active) | 4.37% (active) | 4.92% (active) | -17.5% (active) | -30.7% (active) | 6.81% (active) | 0.647% (active) | -36.7% (active)
CC(C)Nc1cc(-c2c[nH]c(C(=O)N[C@H](CO)c3cccc(Cl)c3)c2)c(Cl)cn1 | 19.9% | 38% | 17.5% | 28.6% | 25.2% | -18.5% (active) | 22.2% | 14.8% | 42.4% | -19.2% (active)
O=C(NO)c1ccc(Cn2c(=O)n(-c3ccccc3F)c(=O)c3ccccc32)cc1 | -40.4% (active) | 17.6% | 26.2% | 8.43% (active) | 19% | 23.2% | -60.3% (active) | 5.07% (active) | 33.3% | -58.3% (active)
CCN1CCN(Cc2ccc(Cc3ncc(F)c(-c4cc(F)c5nc(C)n(C(C)C)c5c4)n3)nc2)CC1 | 44.3% | 34.3% | 29.3% | 44.4% | -56.1% (active) | 50% | 69% | 28.5% | 46.4% | 16%
Cc1ccc(N)cc1CN1C(=O)c2ccccc2C1=O | 105% | 93.1% | 104% | 97.1% | 105% | 86.9% | 58.5% | 105% | 98.5% | 105%
N#CC[C@H](C1CCCC1)n1cc(-c2ncnc3[nH]ccc23)cn1 | 71.5% | 33.7% | 76.2% | 45.1% | 54.7% | 41.5% | 37.9% | 43.8% | 54.7% | 37%
O=C1OCC2=C1C(c1cccc(F)c1)c1cc3c(cc1N2CCO)OCCO3 (stereo not given) | 25.4% | 26.2% | 45.3% | 30.5% | 9.42% (active) | 66.6% | 17.1% | 18.1% | 26.4% | -5.04% (active)
COc1ccc(Br)cc1NC(=O)Nc1cccc2c1ccn2Cc1ccnc(N)c1 | 55.1% | 22.2% | 32.7% | -44.7% (active) | 14.6% | -7.4% (active) | -50.9% (active) | 18.9% | 31.2% | -57.5% (active)
N#CC1(C#N)C(c2cccs2)NC(c2cccs2)C1(C#N)C#N (stereo not given) | 95% | 102% | 98% | 95% | 110% | 113% | 95.9% | 100% | 101% | 106%
Cc1[nH]c(/C=C2\C(=O)Nc3ccc(F)cc32)c(C)c1C(=O)NC[C@H](O)CN1CCOCC1 | 27.1% | 47.8% | 26.2% | 25.7% | 19% | 14.5% | 45.4% | 27.4% | 35.6% | -8.22% (active)
Cc1cc2c(-c3nc4ccccn4c3Nc3cccc4ccccc34)c(O)c(O)cc2c(O)c1-c1c(C)cc2c(-c3nc4ccccn4c3Nc3cccc4ccccc34)c(O)c(O)cc2c1O | 12.4% | 46.6% | 59.4% | 37.9% | 3.9% (active) | 9.86% (active) | 32% | 16.1% | 68% | 28%
CNc1ncc2cc(-c3cc(NC(=O)NCCC(C)(C)C)c(F)cc3C)c(C)nc2n1 | 12.8% | 33.1% | 4.99% (active) | 5.28% (active) | 21.3% | -44.3% (active) | -5.5% (active) | 12.2% | 29.8% | -34.5% (active)
Clc1ccc2c(NCCNc3nc(N4CCCC4)nc4ccccc34)ccnc2c1 | 11.4% | -31.2% (active) | -7.37% (active) | -47.2% (active) | -23.6% (active) | -1.92% (active) | -48% (active) | -4.72% (active) | -77.4% (active) | -81.4% (active)
CCCCN1CCCC[C@@H]1C(=O)N[C@H](C(=O)N(C)[C@H](CCc1nc(C(=O)N[C@@H](Cc2ccccc2)C[C@H](C)C(=O)OC)cs1)C(C)C)C(C)C | 59.7% | 80.6% | 75.6% | 80.8% | 94.6% | 18.8% | 49.6% | 81.8% | 77.4% | 63.5%
NC[C@@](O)(c1ccc(Cl)cc1)c1ccc(-c2cn[nH]c2)cc1 | 27.4% | 43.9% | 10.3% | 15.2% | 23.1% | -1.15% (active) | 17.7% | 18.3% | 6.12% (active) | -22.8% (active)
Cn1ncc(Cl)c1-c1cc(C(=O)N[C@H](CN)Cc2cccc(F)c2)sc1Cl | 33.4% | 34.5% | 28.6% | 25.4% | 8.53% (active) | -27.5% (active) | 6.11% (active) | 18.4% | -14.3% (active) | -73.9% (active)
COc1cc(NC2CCC(=O)N2c2ccc(Cl)cc2Cl)cc(OC)c1OC (stereo not given) | 99.4% | 99.9% | 97.3% | 103% | 102% | 83.1% | 99.9% | 99.4% | 103% | 97.7%
Cc1nn(-c2nc3ccccc3[nH]2)c2c1C(c1ccc(OCc3ccc(F)cc3)cc1)CC(=O)N2 (stereo not given) | 46.9% | 74.5% | 70.4% | 69.5% | 48% | 72% | 30.5% | 41.8% | 63.4% | 103%
Cc1cc(C(=O)Nc2cc(Oc3ccc4nc(NC(=O)C5CC5)cn4n3)ccc2C)n(C)n1 | 24.7% | 43.3% | 15.8% | 14.4% | 18.9% | -25.6% (active) | 14.1% | 11% | 51.9% | -27.2% (active)
COC(=O)Nc1nc2ccc(C(=O)c3ccc(N(C)C4COC4)cc3)cc2[nH]1 | 30.5% | 67.2% | 48.3% | 10.2% | 3.28% (active) | 46.8% | -31.5% (active) | 14.9% | 27.8% | -38.8% (active)
CCCCn1c(C)nc2cc(Nc3nc(N4CCCCC4)nc4nc[nH]c34)ccc21 | 51.4% | 44.4% | 81.8% | 62.1% | 65.5% | -9.51% (active) | 52.6% | 48.4% | 49.1% | 28.9%
CC[C@H](CO)Nc1nc(NCc2ccccc2)c2ncn(C(C)C)c2n1 | 63.5% | 76% | 61.3% | 48.2% | 47.8% | 65.4% | 48.8% | 56% | 57.6% | 47.1%
Cc1cc([C@@H](C)Nc2ccccc2C(=O)O)c2nc(N3CCOCC3)cc(=O)n2c1 | 54.8% | 55.4% | 39.9% | 37.5% | 22.6% | 13.7% | 42.3% | 32% | 18.6% | -5.47% (active)
CNC(=O)c1nn(C)c2c1C(C)(C)Cc1cnc(Nc3ccc(N4CCN(C)CC4)cc3)nc1-2 | 2.37% (active) | 12.3% | 15.1% | -9.46% (active) | 7.46% (active) | 3.76% (active) | -29.4% (active) | -0.797% (active) | 12.3% | -80.1% (active)
C=CC[n+]1c(/C=C2\Sc3ccccc3N2C)sc(-c2ccccc2)c1-c1ccccc1 | 0.426% (active) | 10.3% | 24.2% | 17.8% | 8.83% (active) | -12.5% (active) | -7.57% (active) | 14.2% | 16.8% | -30.2% (active)
COc1ccc(C2OC(c3cc(-c4cc5ccccc5o4)nn3-c3ccccc3)=NN2C(C)=O)cc1 (stereo not given) | 92.5% | 91% | 97.9% | 91.4% | 104% | 74.1% | 83.4% | 102% | 92.9% | 103%
C[C@@H](NC(=O)c1ncnc(N)c1Cl)c1ncc(C(=O)Nc2cc(C(F)(F)F)c(Cl)cn2)s1 | 59.8% | 78.6% | 80.9% | 63.1% | 71.6% | 64.1% | 46% | 53.2% | 110% | 13.2%
